Source: PubChem BioAssay (NCI)
About 79,000 compounds went through this panel and 15% of them were active in at least one assay; those are over-represented in the sample as a whole. Unmarked numbers belong to inactive results. Activity calls are given as the source filed them. Rule as the data show it: active = growth inhibition above about 70%; inactive = the rest.

Assay: NCI Yeast Anticancer Drug Screen. Data for the bub3 strain (AID 167)
Settings: S. cerevisiae bub3 mutant strain, at 5.0 µM (retest, dose inferred, filed as 0.5), stronger effect = higher value
In short: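 Mutant yeast screening strain plus compound; vehicle-treated cultures serve as the 0% inhibition reference.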

| Compound | growth inhibition |
| --- | --- |
| COC(=O)/C=C/c1cccc[n+]1[O-] | 4% |
| CN(C)CCCNc1c(C#N)[n+]([O-])c2cc(Cl)ccc2[n+]1[O-] | 88% (active) |
| Cc1c(N=Nc2ccc(Br)cc2)c(-c2ccccc2)nn1C(N)=S | 7% |
| COc1cc2c(c(OC)c1OC)-c1ccc(O)c(=O)cc1C(N=Cc1ccccc1)CC2 (stereo not given) | -2% |
| CCC(C)SC1SCC2C(=O)N(C)C3(CC3C)C(=O)OCC(NC(=O)c3nc4ccccc4cc3O)C(=O)NC(C)C(=O)N(C)C1C(=O)N(C)C1(CC1C)C(=O)OCC(NC(=O)c1nc3ccccc3cc1O)C(=O)NC(C)C(=O)N2C (stereo not given) | 75% (active) |
| O=C(N/C(=C\c1ccc2c(c1)OCO2)c1nc2ccccc2s1)c1ccccc1 | 19% |
| CCCC/C=C1/CCC(CN(C)C)C1=O (stereo not given) | 14% |
| O=C(O)c1cc2c(cc1CC(Cc1ccc3c(c1)CCCC3)C(=O)O)CCCC2 (stereo not given) | 7% |
| CCNC(=O)COc1ccc(Cl)cc1Cl | -5% |
| Fc1ccc(OCCC(Cn2ccnc2)c2ccc(Cl)cc2Cl)cc1 (stereo not given) | 83% (active) |
| Cc1ccc(NC(=O)/C(CC(=O)c2sc(Nc3ccc(Cl)c(Cl)c3)nc2C)=N\Nc2ccc([N+](=O)[O-])cc2[N+](=O)[O-])c(C)c1 | -10% |
| Oc1ccc(C/C=C/c2ccccc2)cc1O | -1% |
| CC(=O)OC1=CC2=CCC3C(CCC4(C)C(C(C)=O)CCC34)C2(C)CC1 (stereo not given) | -11% |
| CCCCNc1ccc(-c2c(N)nc(N)nc2CC)cc1[N+](=O)[O-] | -4% |
| ClCCOCCOc1c(Cl)cc(Cl)c(Cl)c1Cl | 3% |
| Cc1ccc(S(=O)(=O)C(=S)Sc2ccccc2)cc1 | 17% |
| CCC(C)(C)c1ccc(OCCO)c([N+](=O)[O-])c1 | 19% |
| CCCCCCC(C)S(=O)(=O)c1ccc(C)cc1 (stereo not given) | 0% |
| O=C1N(Cc2ccccc2)CC1(c1ccccc1)C1CCCCC1O (stereo not given) | -2% |
| COc1cc2c(oc(=O)c3cc(C)cc(OC)c32)c2c(C3OC(C)C(O)C(C)(O)C3O)ccc(O)c12 (stereo not given) | 83% (active) |

| Compound | growth inhibition |
| --- | --- |
| CCc1cc(C)cc(NC(=O)OC2CCCCC2C)c1 (stereo not given) | 37% |
| Cc1cc(Nc2ccc(N=Nc3ccc(O)c4ncccc34)cc2)nc(C)n1 | 5% |
| Oc1ccc(C2SC(c3ccc(O)cc3)SC(c3ccc(O)cc3)S2)cc1 (stereo not given) | 30% |
| O=[N+]([O-])c1cnc(Sc2cncc[n+]2[O-])s1 | 99% (active) |
| O=C(C1=Cc2ccccc2OC1)N1CCN(c2cccc(Cl)c2)CC1 | 10% |
| O=C1C=CC(=O)c2cc(Sc3ccccc3)c(=O)ccc21 | 30% |
| O=C(O)CCCCCCC(=O)CCl | 30% |
| CC(=O)NC1=C(Sc2ccc(C)cc2)C(=O)c2ccccc2C1=O | 67% |
| Cc1cc(O)c(C=NC(=S)C(N)=S)c(=O)o1 | 21% |
| Cc1cc(C)c(Cc2cc(C(C)(C)C)cc(C)c2O)cc1Cc1cc(C(C)(C)C)cc(C)c1O | -4% |
| O=C(O)CCC/C(=N\Nc1ccccc1)C(=O)O | 1% |
| Cc1cc(Oc2nc(Cl)nc(C(Cl)(Cl)Cl)c2Cl)cc(C)c1N(C)C (tested in a mixture with another compound) | 7% |
| CC(NCCO)c1ccc2ccccc2c1 (stereo not given) | 3% |
| [O-][n+]1ccc(Br)c(/C=C/c2ccccc2)c1 | -5% |
| O=C(NCCNCCNCCNC(=O)c1cc(-c2ccccc2)nc2ccccc12)c1cc(-c2ccccc2)nc2ccccc12 | -25% |
| CC(C)C(Sc1nc(-c2ccccc2)c(-c2ccccc2)[nH]1)C(=O)NN (stereo not given) | 29% |
| O=C(CNc1cccc(Cl)c1)Nn1c(-c2ccccc2)nc2ccccc2c1=O | 22% |
| O=C(COc1ccc(Cl)c(Cl)c1)Nc1ccc[n+](Cc2ccc(Cl)c(Cl)c2)c1 | 2% |
| CCOC(=O)c1cnccc1CC1(C#N)c2ccccc2C=CN1C(=O)c1ccccc1 (stereo not given) | 6% |
| O=C1C(N2CCOCC2)=C(Cl)C(=O)c2ncccc21 | 31% |
